Rows were chosen to be rich in hits. Some 6.2% of all compounds tested hit in one or more screens of this group.
HT1080 IDH1KD tx: qHTS for induction of synthetic lethality in tumor cells producing 2HG: qHTS for the HT-1080-IDH1KD cell line; HT-1080 IDH1 knockdown viability, ATP luminescence, 48 h; Potency, µM (top dose mostly 46.1 µM), for the others: top-dose activity, negative = toxicity, most hits filed as cytotoxic; 360,000 tested, 2% active; AID 686971, 2013;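 note: 0% = DMSO wells and -100% = cell-free medium wells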
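Luminescent ATP read-out (CellTiter-Glo, 10 min at room temperature) after 48 h compound exposure at 37 °C gave viability of IDH1-knockdown HT-1080 cells. Activity was normalised to DMSO and cell-free wells, then fitted as concentration-response curves.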
S2 tox: Viability Counterscreen for Primary qHTS for Inhibitors of ATXN expression. S2 cells (HEK-293 line with an ATXN2-luciferase reporter) viability, CellTiter-Fluor protease fluorescence, 24 h. Potency, µM (series often up to 56.7 µM), most hits filed as cytotoxic. 400,000 tested, 0.49% active; note: nearly all actives have a fitted effect of over 40% in size
ATXN2 expr inh: Primary qHTS for Inhibitors of ATXN expression; HEK-293 ATXN2-luciferase reporter, luminescence, 24 h; Potency, µM (series often up to 57 µM), without a hit: at the top dose activity change, negative = inhibition, usual class: inhibitors; 360,000 tested, 0.72% active; note: % is set by controls: 0 for no effect and ±100 for the full control effect; nearly all actives have a fitted effect of over 55% in size
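qHTS (up to 57 uM final) was run with 24 h compound exposure of reporter cells at 37 °C. Each well was multiplexed: SteadyGlo luminescence measured ATXN2-luciferase expression after a fluorogenic Gly-Phe-AFC viability readout (25 uM final).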
KB-V1 MDR tox: qHTS assay for MDR1-selective chemotherapeutics: Primary screen using the drug-selected MDR subline cells KB-V1 | KB-V1 MDR cells viability, CellTiter-Glo, 72 h | Potency, µM (titrated, usually from 46.1 µM), hits mostly cytotoxic | 400,000 tested, 3.4% active; note: % is set by controls: 0 for no effect and ±100 for the full control effect; nearly all actives have a fitted effect of over 60% in size
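Compound-treated KB-V1 multidrug-resistant cells, 72 h, 37 degrees C; viability by CellTiter-Glo. Fitted qHTS curves give the values.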
KB-3-1 tox: qHTS assay for MDR1-selective chemotherapeutics: Primary screen using the parental adenocarcinoma cell KB-3-1 | AID 1347075, 2019 | KB-3-1 viability, CellTiter-Glo ATP luminescence, 72 h | Potency, µM (series often up to 46.1 µM), most hits filed as cytotoxic | 400,000 tested, 1.4% active; note: % is set by controls: 0 for no effect and ±100 for the full control effect; nearly all actives have a fitted effect of over 60% in size
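Luminescent ATP read-out (CellTiter-Glo) measures survival of drug-naive KB-3-1 cells after 72 h compound exposure at 37 °C. Titration series was screened from lowest to highest concentration, with DMSO vehicle plates as background controls.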
HT1080-NT tox: qHTS for induction of synthetic lethality in tumor cells producing 2HG: qHTS for the HT-1080-NT fibrosarcoma cell line. 360,000 tested, 1.6% active. Potency, µM (top dose mostly 46.1 µM), inactives show top-dose activity, negative = less viability, usual class: cytotoxic. HT-1080-NT fibrosarcoma viability, CellTiter-Glo ATP luminescence, 48 h;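 note: NT is the 2HG producing partner of a matched IDH1 knockdown line; 0% = DMSO-treated cells and -100% = media-only wells without cells; nearly all actives have a fitted effect of over 55% in size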
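HT-1080-NT fibrosarcoma cells (2HG-overproducing), 750 cells/well in RPMI with 5% FBS, dosed after 2 h and incubated 48 h at 37C. CellTiter-Glo luminescence normalized to DMSO and no-cell wells; concentration-response curves fitted and classed.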
An asterisk follows results filed as active; i = inactive; ? = inconclusive; / = no result given; ! = a repeat was not active. Calls come from the whole dose curve; as a rule, active = well fitted curve in the direction sought with a large enough effect; inconclusive = small, poorly fitted or top-dose-only effect, or another doubt; inactive = no such curve, though single readings can be large; an effect the other way counts as inactive or inconclusive. Potency is the fitted concentration of half-maximal effect.

SMILES | HT1080 IDH1KD tx | S2 tox | ATXN2 expr inh | KB-V1 MDR tox | KB-3-1 tox | HT1080-NT tox
CCN1CCN(c2cc(C)c3cc(NC(=O)c4ccc(OC)c(OC)c4)ccc3n2)CC1 | ? | ? | -8.0% | 4.11µM*! | 3.66µM*! | -25.2%
COc1ccccc1/C=N/NC(=O)c1cccc(OC(F)(F)C(F)F)c1 | -0.3% | i | -12.6% | i | i | 4.5%
COc1cc(=O)n2c(c1C(=O)N(C)Cc1nonc1C)CCN(CC1CC=CCC1)CC2 (stereo not given) | / | i | / | / | / | /
Cc1ccc(S(=O)(=O)N2CCN(c3cc(-c4cccs4)nc4ccccc34)CC2)cc1 | / | / | / | i | i | /
CCOCCC(=O)Nc1ccc2c(c1)c(=O)n(C)n2C/C=C/c1ccccc1 | 4.11µM* | ? | 0.0% | ? | 6.51µM* | ?
CCOC(=O)C1C(=O)CC(O)(c2ccccc2)CC1c1ccccc1 (stereo not given) | -10.1% | i | -14.9% | 23.1µM* | i | -7.6%
CCN(CC)C1Oc2cc3c(cc2C(c2cc(OC)c(O)c(OC)c2)C1C)OCO3 (stereo not given) | ? | ? | -19.8% | ? | ? | ?
OC(CNCc1ccccc1F)COc1cccc2ccccc12 (stereo not given) | 14.6µM* | i | -29.6% | i | i | ?
COc1cc(-c2nc(Cn3nnc(C(=O)Nc4cc(C)cc(C)c4)c3C)c(C)o2)cc(OC)c1OC | / | i | 0.1% | i | i | /
CCC(=O)c1ccc2c(c1)N(CCCN(C)C)c1ccccc1S2 | 23.1µM* | ? | ? | i | i | 23.1µM*
COC(=O)CC1Oc2ccc(C)cc2-n2cc(-c3ccc(C)cc3)nc21 (stereo not given) | / | i | -1.9% | i | i | /
Cc1ccc(S(=O)(=O)N2CCN(C(=O)Cc3ccc4c(c3)OCCO4)CC2)cc1C | -6.7% | i | -24.4% | 4.11µM* | i | -5.3%
Cc1ccc(N2CCN(C(C(=O)Nc3c(C)cccc3C)c3cc4ccccc4o3)CC2)cc1 (stereo not given) | 3.3% | / | / | ? | i | -0.3%
CC(C)CN(C(=O)COC(=O)CSc1ccccc1F)c1c(N)n(Cc2ccccc2)c(=O)[nH]c1=O | 1.5% | i | -3.4% | ? | i | -0.6%
CCc1ccc(NC(=O)c2cc(=O)c3ccc(C)c(C)c3o2)cc1 | / | i | -15.5% | 5.8µM* | i | /
COc1cccc(Nc2ncnc3c2cnn3-c2cccc(C)c2)c1 | -14.9% | i | 29.2% | 20.6µM* | i | -2.3%
CCOc1ccc(Cl)cc1S(=O)(=O)N1CCN(c2ccc(F)cc2)CC1 | -6.9% | i | ? | i | i | -11.7%
CCc1ccc(NS(=O)(=O)c2cc(Br)cc3c2N(C(C)=O)CC3)cc1 | / | i | 1.2% | i | i | /
CC/C=C1/N=C2C(=O)N(C)C(=O)N=C2N(C)N1 | / | / | / | i | 18.4µM* | /
CC1(C(=O)Nc2ccc3c(c2)OCO3)Cc2c(-c3ccccc3)ccnc2O1 (stereo not given) | ? | ? | -6.3% | ? | ? | -25.3%
Cc1nn(C)c2c1c(-c1ccccc1)cc(=O)n2Cc1c(F)cccc1Cl | / | i | 11.7% | i | i | /
CC1=CC(C)(C)N(C(=O)c2ccc(F)cc2)c2cc3c(cc21)OCO3 | 4.0% | i | -6.7% | 13µM* | 20.6µM* | -0.9%
C/C(=N\NC(=O)c1cc(Cl)ccc1O)c1ccc(Br)s1 | ? | ? | 11.2% | 20.6µM* | ? | -4.6%
O=C(NCC1OCCc2ccccc21)c1ccc(NC(=O)c2ccccc2Cl)cc1 (stereo not given) | -2.8% | i | -15.8% | ? | i | -26.2%
COc1ccc(CNC(=O)C/C(C)=N/NC(=O)COc2ccc(C)cc2Br)cc1 | 18.4µM* | i | -19.7% | ? | 5.8µM* | 16.4µM*
SMILES | HT1080 IDH1KD tx | S2 tox | ATXN2 expr inh | KB-V1 MDR tox | KB-3-1 tox | HT1080-NT tox
FC(F)(F)c1nnc(-c2ccccc2)nc1Sc1ccc(Cl)cc1 | ? | / | 28.2µM* | ? | ? | ?
COc1cccc(Nc2nc(C(N)CCc3ccccc3)cs2)n1 (stereo not given) | ? | ? | 28.2µM* | ? | ? | ?
CC(=O)c1sc2c(c1OC(=O)c1ccc(Cl)cc1Cl)c(=O)n(-c1ccccc1)c(=S)n2-c1ccccc1 | 2.59µM* | ? | / | ? | ? | 1.46µM*
O=C(Nc1cc(Cl)cc(Cl)c1)c1cccc(OC(F)F)c1 | -5.0% | i | ? | 16.4µM* | 13µM* | -12.5%
Cc1ccc(S(=O)(=O)N2CCCN(S(=O)(=O)c3ccc4ccccc4c3)CC2)cc1 | 4.8% | i | -26.9% | 8.2µM* | i | 2.8%
COc1ccc(C2=C(C)C(=O)N(Cc3ccc(C(=O)Nc4cc(C)ccc4C)cc3)S2(=O)=O)cc1 | / | i | -6.6% | i | i | /
COc1ccc(S(=O)(=O)N2CCN(C(=O)c3c(C)nn(-c4ccccc4)c3Cl)CC2)cc1 | -6.7% | i | -14.5% | ? | i | -5.4%
Cc1cc(Oc2ccc(Br)cc2)nc(SCC(=O)c2ccccc2)n1 | -5.5% | i | -22.8% | ? | i | -0.7%
COc1ccc(CCC(=O)N2CCN(S(=O)(=O)c3ccc(OC(F)(F)F)cc3)CC2)cc1 | 7.9% | i | 0.4% | 16.4µM* | i | 0.0%
Cc1ccc(C)c(C(=O)N2CCC(C3(c4ccccn4)NC(=O)N(CC4CCCO4)C3=O)CC2)c1 (stereo not given) | / | i | / | / | / | /
N#C/C(=N/Nc1ccc(OC(F)(F)F)cc1)C(N)=S | 16.4µM* | / | / | ? | ? | 23.1µM*
COc1ccccc1OCC(O)Cn1c(=N)n(CCN2CCCCC2)c2ccccc21 (stereo not given) | ? | ? | -29.5% | i | ? | ?
CC(=O)Nc1ccc(C(=O)Nc2ccc(S(=O)(=O)NCC3CCCO3)cc2)cc1 (stereo not given) | -4.4% | i | 3.3% | i | i | 5.8%
CC(C)(C)C(=O)Cn1ncc(N2CCCC2)c(Br)c1=O | 3.0% | i | 32.4% | i | i | 3.4%
COc1cccc(Cn2cc(-c3cccc(C(F)(F)F)c3)nn2)c1 | 9.5% | i | 5.4% | ? | i | 21.2%
COc1ccccc1CNc1nc(NCc2cccs2)nc2ccsc12 | ? | ? | ? | i | i | ?

Screening data as filed in PubChem.
